Experimental data as given in the supplement of paper PMC11732987, “Enantioselective OTUD7B fragment discovery through chemoproteomics screening and high-throughput optimisation” (Communications Chemistry, 2025).

Assays:
Experiment in all cases: log2 ratio of Biotin-Ahx-Ub-VS probe labelling (fragment/DMSO); higher = less target engagement (more negative = stronger competition), active = hit call of the paper (q ≤ 0.05, log2 ratio ≤ -1)
Conditions in all cases: compound concentration: 200 uM; treatment time: 3 h
USP42 = molecular target: T1, USP42 (UniProt Q9H9J4)
T1 sequence (whole entry): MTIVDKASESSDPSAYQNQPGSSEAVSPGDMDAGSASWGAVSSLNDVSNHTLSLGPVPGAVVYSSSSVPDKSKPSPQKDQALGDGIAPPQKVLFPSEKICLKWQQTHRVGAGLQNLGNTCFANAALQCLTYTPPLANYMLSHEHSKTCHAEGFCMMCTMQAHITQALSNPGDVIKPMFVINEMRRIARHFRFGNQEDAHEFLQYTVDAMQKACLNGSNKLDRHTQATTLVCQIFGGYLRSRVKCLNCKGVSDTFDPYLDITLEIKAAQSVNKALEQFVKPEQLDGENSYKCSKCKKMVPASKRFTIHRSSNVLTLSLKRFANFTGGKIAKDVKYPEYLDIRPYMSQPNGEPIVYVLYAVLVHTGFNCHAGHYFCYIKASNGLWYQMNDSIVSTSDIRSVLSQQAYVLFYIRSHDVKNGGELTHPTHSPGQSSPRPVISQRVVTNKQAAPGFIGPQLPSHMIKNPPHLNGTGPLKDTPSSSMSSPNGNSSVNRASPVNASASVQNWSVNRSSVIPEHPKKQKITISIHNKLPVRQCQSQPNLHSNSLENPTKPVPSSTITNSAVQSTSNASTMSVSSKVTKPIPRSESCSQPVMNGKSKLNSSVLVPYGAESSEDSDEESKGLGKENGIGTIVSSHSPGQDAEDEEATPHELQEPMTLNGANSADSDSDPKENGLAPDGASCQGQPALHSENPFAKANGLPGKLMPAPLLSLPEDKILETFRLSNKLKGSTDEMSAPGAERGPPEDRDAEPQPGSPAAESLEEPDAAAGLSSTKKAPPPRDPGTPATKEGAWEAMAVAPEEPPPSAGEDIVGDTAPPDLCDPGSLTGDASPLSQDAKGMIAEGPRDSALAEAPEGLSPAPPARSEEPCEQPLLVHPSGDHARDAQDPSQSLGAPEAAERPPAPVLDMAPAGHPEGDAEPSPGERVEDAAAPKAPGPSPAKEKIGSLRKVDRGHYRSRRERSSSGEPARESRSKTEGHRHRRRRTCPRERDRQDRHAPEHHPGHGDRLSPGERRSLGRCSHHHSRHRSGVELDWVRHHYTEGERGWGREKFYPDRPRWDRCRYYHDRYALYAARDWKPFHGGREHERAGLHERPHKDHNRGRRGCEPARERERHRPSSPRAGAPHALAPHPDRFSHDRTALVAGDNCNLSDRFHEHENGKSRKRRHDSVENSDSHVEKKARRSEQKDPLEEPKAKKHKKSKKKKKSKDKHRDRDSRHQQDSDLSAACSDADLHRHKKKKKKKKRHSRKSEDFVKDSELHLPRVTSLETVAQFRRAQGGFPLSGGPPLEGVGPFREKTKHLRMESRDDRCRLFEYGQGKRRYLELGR
Procedure, shortened: (§1)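 Fragment (200 µM) or vehicle was incubated for 3 h with triplicate HEK293T lysate samples of 495 µg, which were then treated with Biotin-Ahx-Ub-VS at 0.5 µM final for 1 h. Labelled DUBs were enriched on NeutrAvidin, digested with LysC and trypsin, and analysed by diaPASEF LC-MS/MS. Values are average log2 fragment/vehicle ratios from an unpaired t-test on global-median-normalised Spectronaut label-free quantities, using proteins with ≥2 unique peptides.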

USP46 = USP46 (UniProt P62068)
USP46, sequence (P62068 whole entry): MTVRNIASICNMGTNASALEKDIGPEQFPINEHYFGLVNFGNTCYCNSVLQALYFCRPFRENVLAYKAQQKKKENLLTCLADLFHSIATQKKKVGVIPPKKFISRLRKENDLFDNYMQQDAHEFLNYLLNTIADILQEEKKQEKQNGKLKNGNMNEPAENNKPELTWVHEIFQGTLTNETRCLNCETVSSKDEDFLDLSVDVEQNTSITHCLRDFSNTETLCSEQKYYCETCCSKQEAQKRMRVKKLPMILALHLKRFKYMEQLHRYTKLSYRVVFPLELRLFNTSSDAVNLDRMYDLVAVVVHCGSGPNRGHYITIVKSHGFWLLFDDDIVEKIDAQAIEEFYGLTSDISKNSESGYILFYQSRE
Procedure, shortened: as §1

USP47 = molecular target: T2, USP47 (UniProt Q96K76)
T2 sequence (whole entry): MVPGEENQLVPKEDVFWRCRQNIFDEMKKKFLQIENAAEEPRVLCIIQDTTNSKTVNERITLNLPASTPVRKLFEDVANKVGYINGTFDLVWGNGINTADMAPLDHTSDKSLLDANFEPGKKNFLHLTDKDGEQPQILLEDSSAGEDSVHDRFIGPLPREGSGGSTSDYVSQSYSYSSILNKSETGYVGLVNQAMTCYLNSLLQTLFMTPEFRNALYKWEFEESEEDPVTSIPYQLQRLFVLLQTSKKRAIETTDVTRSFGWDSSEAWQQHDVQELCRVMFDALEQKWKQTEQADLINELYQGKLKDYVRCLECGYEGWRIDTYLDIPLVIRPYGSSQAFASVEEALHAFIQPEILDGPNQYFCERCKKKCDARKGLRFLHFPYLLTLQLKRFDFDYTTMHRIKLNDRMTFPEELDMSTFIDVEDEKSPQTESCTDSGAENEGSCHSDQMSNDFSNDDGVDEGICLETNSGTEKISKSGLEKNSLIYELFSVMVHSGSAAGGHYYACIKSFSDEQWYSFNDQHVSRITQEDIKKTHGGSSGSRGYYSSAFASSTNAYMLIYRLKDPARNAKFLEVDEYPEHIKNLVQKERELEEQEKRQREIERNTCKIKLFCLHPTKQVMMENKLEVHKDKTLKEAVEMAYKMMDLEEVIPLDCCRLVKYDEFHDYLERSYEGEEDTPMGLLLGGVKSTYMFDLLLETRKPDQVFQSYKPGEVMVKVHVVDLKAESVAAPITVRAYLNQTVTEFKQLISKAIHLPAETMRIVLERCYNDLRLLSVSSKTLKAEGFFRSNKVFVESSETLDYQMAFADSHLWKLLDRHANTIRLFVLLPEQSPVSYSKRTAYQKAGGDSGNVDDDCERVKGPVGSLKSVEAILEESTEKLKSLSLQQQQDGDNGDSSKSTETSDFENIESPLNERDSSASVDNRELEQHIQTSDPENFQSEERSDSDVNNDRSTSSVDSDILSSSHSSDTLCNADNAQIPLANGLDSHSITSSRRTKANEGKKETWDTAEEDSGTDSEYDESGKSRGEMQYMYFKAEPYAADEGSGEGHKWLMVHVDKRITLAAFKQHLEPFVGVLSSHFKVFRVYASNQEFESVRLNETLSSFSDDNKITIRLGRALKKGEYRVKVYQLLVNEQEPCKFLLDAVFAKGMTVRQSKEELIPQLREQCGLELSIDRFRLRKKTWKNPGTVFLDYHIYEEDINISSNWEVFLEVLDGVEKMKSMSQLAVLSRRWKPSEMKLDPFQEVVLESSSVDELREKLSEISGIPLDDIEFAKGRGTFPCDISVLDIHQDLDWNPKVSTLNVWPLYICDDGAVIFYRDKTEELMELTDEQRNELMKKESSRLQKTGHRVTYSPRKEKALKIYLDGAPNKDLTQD
Procedure, shortened: as §1

USP48 = molecular target: T3, USP48 (UniProt Q86UV5)
T3 sequence (whole entry): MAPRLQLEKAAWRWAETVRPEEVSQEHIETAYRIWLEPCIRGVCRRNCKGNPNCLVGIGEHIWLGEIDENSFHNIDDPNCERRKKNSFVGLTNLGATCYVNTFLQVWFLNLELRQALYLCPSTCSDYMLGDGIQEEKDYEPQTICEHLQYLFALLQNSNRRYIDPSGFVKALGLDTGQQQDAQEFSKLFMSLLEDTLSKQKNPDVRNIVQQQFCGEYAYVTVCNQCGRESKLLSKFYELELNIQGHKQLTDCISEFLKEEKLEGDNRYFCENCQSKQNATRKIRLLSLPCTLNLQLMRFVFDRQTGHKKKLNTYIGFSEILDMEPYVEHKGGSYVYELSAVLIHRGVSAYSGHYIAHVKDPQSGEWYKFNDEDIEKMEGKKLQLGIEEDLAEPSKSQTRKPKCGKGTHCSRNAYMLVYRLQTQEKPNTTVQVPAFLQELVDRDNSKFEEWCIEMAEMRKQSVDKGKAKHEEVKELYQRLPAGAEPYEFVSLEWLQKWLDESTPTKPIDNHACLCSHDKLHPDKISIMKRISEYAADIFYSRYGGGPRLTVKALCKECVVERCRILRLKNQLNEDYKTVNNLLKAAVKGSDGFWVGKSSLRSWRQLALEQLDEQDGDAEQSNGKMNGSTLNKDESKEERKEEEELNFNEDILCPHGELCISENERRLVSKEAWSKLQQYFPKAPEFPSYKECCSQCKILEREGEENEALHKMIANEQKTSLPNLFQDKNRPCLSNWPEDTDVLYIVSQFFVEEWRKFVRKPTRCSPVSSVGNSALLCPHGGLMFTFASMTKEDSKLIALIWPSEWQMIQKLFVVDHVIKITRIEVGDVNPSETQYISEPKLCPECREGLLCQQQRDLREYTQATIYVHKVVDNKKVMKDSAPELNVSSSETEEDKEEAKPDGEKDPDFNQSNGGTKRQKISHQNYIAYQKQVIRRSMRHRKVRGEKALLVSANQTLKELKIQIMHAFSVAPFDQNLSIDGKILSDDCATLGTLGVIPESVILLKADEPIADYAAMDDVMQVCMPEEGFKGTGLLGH
Procedure, shortened: as §1

USP5 = molecular target: T4, USP5 (UniProt P45974)
T4 sequence (whole entry): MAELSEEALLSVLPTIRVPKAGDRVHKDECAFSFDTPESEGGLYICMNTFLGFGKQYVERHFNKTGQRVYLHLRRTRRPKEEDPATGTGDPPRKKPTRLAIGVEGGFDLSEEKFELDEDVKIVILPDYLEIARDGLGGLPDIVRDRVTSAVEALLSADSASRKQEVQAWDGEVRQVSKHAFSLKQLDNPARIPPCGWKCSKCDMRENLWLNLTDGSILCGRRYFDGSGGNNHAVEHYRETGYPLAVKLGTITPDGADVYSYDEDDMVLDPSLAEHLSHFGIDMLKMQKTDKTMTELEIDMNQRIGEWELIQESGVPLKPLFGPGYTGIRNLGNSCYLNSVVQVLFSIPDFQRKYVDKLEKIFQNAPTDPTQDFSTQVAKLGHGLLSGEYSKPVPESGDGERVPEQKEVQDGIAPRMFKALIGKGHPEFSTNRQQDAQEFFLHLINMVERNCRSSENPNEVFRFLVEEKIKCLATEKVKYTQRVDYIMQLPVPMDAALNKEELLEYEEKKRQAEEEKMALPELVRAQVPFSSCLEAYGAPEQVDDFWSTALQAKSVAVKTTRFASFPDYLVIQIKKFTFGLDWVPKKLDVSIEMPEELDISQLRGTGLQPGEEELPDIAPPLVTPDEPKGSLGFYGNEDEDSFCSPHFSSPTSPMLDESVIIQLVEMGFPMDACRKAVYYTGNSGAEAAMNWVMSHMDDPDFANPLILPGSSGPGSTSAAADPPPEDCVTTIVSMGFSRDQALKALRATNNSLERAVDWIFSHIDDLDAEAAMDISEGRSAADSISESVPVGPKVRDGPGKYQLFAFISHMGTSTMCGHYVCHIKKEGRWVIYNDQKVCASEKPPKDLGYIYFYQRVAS
Procedure, shortened: as §1

USP54 = USP54 (UniProt Q70EL1)
USP54, sequence (Q70EL1 whole entry): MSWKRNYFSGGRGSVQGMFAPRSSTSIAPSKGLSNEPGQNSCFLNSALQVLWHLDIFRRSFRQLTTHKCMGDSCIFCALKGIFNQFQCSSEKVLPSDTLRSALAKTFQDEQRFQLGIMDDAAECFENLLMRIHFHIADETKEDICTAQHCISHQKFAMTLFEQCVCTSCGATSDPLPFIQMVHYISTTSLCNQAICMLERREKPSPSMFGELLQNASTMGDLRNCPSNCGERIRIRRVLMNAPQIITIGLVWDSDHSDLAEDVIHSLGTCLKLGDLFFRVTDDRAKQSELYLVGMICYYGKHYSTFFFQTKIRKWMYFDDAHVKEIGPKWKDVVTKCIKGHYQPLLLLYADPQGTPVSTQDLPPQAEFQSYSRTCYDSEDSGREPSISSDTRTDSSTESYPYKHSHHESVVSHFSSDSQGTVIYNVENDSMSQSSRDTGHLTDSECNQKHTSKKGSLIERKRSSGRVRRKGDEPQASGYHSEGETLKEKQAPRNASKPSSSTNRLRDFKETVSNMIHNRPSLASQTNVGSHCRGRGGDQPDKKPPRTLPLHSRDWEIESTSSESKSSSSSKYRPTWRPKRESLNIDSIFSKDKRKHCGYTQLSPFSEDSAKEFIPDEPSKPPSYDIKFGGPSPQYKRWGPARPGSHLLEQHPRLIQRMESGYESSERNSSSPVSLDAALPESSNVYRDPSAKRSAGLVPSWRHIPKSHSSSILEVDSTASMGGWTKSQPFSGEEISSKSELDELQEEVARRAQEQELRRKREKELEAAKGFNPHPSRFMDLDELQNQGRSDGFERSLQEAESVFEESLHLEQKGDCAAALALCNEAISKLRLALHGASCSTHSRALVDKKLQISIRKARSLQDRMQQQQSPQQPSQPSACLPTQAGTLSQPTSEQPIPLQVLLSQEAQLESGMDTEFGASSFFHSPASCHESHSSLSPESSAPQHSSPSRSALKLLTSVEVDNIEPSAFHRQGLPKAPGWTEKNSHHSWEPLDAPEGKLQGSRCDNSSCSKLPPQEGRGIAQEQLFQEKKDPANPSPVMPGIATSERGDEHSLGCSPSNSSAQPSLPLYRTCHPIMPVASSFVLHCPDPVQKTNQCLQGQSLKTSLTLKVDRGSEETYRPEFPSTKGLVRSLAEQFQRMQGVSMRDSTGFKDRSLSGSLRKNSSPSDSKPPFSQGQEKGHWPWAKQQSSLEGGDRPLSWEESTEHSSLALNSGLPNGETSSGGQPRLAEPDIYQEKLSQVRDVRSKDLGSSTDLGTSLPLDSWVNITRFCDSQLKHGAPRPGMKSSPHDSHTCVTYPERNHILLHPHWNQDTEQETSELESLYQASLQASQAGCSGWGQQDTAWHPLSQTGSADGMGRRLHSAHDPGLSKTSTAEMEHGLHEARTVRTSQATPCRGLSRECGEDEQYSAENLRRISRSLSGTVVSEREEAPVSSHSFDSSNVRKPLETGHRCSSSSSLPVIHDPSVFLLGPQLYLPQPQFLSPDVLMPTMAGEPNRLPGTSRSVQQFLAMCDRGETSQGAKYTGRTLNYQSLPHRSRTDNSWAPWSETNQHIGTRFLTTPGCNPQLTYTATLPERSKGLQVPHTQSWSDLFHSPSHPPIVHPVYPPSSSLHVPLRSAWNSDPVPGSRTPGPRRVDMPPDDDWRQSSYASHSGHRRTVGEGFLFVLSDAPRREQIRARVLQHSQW
Procedure, shortened: as §1

USP7 = USP7 (UniProt Q93009)
USP7, sequence (Q93009 whole entry, looked up): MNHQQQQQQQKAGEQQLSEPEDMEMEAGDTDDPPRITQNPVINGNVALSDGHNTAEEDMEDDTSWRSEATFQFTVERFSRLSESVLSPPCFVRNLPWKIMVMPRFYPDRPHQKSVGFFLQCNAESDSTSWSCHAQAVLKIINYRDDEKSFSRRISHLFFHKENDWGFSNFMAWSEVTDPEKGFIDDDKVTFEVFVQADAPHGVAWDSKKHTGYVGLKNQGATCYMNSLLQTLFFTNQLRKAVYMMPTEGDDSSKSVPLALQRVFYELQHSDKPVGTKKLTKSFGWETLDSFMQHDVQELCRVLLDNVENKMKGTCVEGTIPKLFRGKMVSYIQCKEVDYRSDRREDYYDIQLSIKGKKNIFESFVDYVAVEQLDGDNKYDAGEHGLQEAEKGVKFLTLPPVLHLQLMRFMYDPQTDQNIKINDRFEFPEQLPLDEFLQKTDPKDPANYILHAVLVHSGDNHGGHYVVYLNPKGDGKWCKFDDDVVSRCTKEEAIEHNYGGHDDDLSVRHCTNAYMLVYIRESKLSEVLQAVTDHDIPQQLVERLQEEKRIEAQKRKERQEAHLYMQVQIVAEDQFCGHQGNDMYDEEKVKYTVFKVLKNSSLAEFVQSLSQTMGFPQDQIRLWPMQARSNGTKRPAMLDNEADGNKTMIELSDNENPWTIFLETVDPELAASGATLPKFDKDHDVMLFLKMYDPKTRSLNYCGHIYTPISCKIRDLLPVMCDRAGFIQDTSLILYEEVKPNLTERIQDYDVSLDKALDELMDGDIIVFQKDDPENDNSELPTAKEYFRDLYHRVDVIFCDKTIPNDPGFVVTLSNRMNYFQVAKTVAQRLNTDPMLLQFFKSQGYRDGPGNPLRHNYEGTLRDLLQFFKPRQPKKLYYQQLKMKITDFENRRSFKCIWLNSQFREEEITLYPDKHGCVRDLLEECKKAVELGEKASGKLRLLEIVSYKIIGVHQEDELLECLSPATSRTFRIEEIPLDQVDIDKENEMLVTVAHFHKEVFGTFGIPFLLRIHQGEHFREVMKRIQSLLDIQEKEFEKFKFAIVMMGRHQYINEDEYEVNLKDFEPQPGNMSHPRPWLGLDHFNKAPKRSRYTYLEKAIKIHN
Procedure, shortened: as §1

USP8 = molecular target: T5, USP8 (UniProt P40818)
T5 sequence (whole entry): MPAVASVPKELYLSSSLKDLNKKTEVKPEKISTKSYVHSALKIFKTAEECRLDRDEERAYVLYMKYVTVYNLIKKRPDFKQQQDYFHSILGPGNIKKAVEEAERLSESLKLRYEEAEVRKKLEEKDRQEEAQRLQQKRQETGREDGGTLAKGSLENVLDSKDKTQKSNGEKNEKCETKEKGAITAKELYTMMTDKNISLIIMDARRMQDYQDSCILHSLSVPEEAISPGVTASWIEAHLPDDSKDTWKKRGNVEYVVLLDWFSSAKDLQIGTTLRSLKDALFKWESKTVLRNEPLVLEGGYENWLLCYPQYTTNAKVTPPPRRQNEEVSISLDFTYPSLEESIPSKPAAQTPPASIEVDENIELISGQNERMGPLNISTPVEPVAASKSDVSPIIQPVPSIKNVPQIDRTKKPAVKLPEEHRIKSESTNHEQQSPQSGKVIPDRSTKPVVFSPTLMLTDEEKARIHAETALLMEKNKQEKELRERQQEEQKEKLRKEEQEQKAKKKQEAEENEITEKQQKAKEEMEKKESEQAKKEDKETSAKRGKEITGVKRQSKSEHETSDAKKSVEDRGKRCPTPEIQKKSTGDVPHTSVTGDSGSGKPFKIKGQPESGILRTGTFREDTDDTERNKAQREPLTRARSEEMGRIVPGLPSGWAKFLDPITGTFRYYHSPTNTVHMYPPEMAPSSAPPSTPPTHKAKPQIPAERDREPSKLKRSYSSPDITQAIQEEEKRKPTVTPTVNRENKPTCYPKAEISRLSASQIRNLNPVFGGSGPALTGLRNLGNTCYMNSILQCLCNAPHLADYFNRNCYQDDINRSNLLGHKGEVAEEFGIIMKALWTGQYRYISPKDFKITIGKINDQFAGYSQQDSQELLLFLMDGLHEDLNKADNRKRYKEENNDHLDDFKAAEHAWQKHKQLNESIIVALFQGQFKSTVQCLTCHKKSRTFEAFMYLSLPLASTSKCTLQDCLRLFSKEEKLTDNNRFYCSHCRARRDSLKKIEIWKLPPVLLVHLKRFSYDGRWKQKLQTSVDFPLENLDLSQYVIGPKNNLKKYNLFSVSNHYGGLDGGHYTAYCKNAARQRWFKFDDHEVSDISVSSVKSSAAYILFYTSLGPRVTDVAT
Procedure, shortened: as §1

Measured: log2 ratio of Biotin-Ahx-Ub-VS probe labelling

O=C(CCl)Nc1ccc2c(c1)OC(F)(F)O2
active: USP47 -1.16
inactive: USP42 -0.384 | USP46 -0.0942 | USP48 -0.476 | USP5 0.218 | USP54 0.684 | USP7 -0.296 | USP8 -0.29
